Experimental data taken from PMC4336329 (PLoS ONE, 2015).
About 2,200 (0.71%) of roughly 310,000 compounds showed an effect of 50% or more. The effect is printed as a negative number. For the sample, strong results were picked, then their nearest neighbours and some compounds at random.

biological target: human ether-à-go-go-related gene (hERG) potassium channel (human, UniProt Q12809); assay: primary screen, population patch clamp on CHO cells stably expressing hERG; higher = less effect of the substance
Sequence (Q12809 whole entry, looked up): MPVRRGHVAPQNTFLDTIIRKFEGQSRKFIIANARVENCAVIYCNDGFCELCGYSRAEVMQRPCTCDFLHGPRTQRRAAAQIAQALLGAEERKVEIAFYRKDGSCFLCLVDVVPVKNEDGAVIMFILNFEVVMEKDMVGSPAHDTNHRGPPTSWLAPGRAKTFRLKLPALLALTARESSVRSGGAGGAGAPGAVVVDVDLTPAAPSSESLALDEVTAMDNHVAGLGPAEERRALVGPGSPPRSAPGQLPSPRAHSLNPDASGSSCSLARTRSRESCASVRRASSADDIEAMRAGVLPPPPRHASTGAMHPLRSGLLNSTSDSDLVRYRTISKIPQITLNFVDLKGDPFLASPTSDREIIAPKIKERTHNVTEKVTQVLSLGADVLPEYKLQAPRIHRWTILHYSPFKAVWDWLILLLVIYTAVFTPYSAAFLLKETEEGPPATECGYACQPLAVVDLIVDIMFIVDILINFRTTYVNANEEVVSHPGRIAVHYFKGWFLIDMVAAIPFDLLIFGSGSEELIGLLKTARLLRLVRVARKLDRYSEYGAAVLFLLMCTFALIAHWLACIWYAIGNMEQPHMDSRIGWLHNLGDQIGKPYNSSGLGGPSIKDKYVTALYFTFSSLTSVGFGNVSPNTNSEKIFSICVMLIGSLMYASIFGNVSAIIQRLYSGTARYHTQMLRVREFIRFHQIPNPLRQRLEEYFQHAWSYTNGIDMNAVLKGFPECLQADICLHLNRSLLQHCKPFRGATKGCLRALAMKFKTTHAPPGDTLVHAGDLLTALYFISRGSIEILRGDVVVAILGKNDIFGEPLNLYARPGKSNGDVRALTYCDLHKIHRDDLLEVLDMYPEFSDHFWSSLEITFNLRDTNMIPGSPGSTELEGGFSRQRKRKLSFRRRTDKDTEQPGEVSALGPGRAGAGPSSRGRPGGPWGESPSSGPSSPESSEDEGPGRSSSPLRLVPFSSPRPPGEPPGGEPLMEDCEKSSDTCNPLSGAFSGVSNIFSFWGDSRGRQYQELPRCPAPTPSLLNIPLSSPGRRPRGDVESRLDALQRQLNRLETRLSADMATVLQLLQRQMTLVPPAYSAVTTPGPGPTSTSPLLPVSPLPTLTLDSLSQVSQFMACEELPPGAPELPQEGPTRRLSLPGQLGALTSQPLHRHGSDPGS

SMILES	hERG current change (%, negative = inhibition) at 1uM
Cl.Clc1ccc(CN2C3=NCCCN3c3ccccc32)cc1Cl	-51.4%
Cc1ccc(-n2ccnc2SCC(=O)N(CC(C)C)C2CCS(=O)(=O)C2)c(C)c1 (stereo not shown)	-3.07%
CCN(CCn1cccn1)C(=O)c1cc(COc2ccc(F)c(F)c2)on1	-27.1%
COc1cccc(OCC(O)CN2CCc3ccccc3C2)c1.Cl (stereo not shown)	-57.6%
Cc1nonc1OCCN1CCN(c2ccccc2[N+](=O)[O-])CC1.Cl	-2.31%
Cc1cc(C)c(N2C(=O)C3C4CC(=O)C(c5ccccc54)C3C2=O)c(C)c1 (stereo not shown)	3.35%
CCC(=O)NC1CC2CCCC(C1)N2Cc1ccc(C)cc1 (stereo not shown)	-11.9%
Cc1ccc(NC(=O)/C(C#N)=C/c2ccc(C)s2)c(C)c1	14.2%
CCCN1CCN(c2nc(-c3cccs3)nc3ccccc23)CC1	-16.1%
NC(=O)CSc1nc2c(c(=O)n1-c1ccccc1)C1(CCCCC1)Cc1ccccc1-2	16.4%
Cc1cccc(N(CC(O)CN(C)C)S(=O)(=O)c2ccccc2)c1.Cl (stereo not shown)	-50.1%
COc1ccc2c(c1OC)CN(C)CCc1cc3c(cc1C(O)C2)OCO3 (stereo not shown)	-0.22%
Cc1cc([N+](=O)[O-])ccc1NCc1cccc([N+](=O)[O-])c1	-56.6%
CN(C)S(=O)(=O)N1CCN(c2cc(Cl)ccc2Cl)CC1	16.5%
O=C(NCCc1nc2ccccc2[nH]1)/C(=C/c1ccc2c(c1)OCO2)NC(=O)c1ccc(Cl)cc1Cl	-73.9%
Cc1ccc(-c2csc(N(CCCN(C)C)C(=O)c3ccco3)n2)cc1.Cl	-36.6%
CNC(=O)c1[nH]cnc1C(=O)N[C@@H](CCCCNC(=O)OC(C)(C)C)C(=O)OC(C)(C)C	13.6%
CCOC(=O)c1nnc(-c2ccccc2)nc1NC	2.74%
COC(=O)C1C(=O)C2=C(CC1C)NC(C)=C(C(=O)OCc1ccc(OC)cc1)C2c1ccc(C)o1 (stereo not shown)	0.03%
CC(CCN1CCC(n2nccc2NC(=O)c2ccccc2Cl)CC1)c1ccccc1 (stereo not shown)	-85.1%
Cc1nc2ccccc2c(=O)n1-c1ccc([N+](=O)[O-])cc1	11.2%
NC(=O)c1nsc(C(=O)N(c2ccccc2F)C(C(=O)NCc2ccccc2)c2ccc(O)cc2)c1N (stereo not shown)	8.51%
O=c1nc2ccccc2c2n1CC(CN1CCN(c3cccc(Cl)c3)CC1)N2 (stereo not shown)	-38.9%
Cc1ccc2cc(C#N)c(N3CCN(C(=O)c4ccccc4)CC3)nc2c1	-6.89%
Cn1c(SCC(=O)NC2CC2)nnc1-c1ccccc1	6.86%
